Marburg entry inh: Marburg virus entry inhibition | AID 540276 | hit rate 1.8% among 300,000 | Marburg virus pseudotyped entry inhibition, cell reporter | Potency, µM (series often up to 37.8 µM), for the others: at the highest dose activity change, negative = inhibition, hits mostly inhibitors; calls by dose curve; tested in HEK293 cells; further: potency means the concentration at half of the fitted maximal effect
FMDV antiviral: antivirals against foot and mouth disease virus; FMDV antiviral cell-based qHTS; hit rate 1.2% among 410,000; Potency, µM (doses to about 57.9 µM), for the others: at the highest dose activity change, negative = inhibition, actives largely listed as inhibitors; calls by dose curve; tested in HEK293T cells; further: read-out not given here; potency means the concentration at half of the fitted maximal effect; nearly all actives have a fitted effect of over 45% in size
HCMV inh: blocks human cytomegalovirus replication | HFF cells, HCMV-luciferase reporter, 72 h; active compounds read low | activity change, negative = inhibition, % at 57.5 µM | hit rate 4.5% among 410,000; in the data active means activity change below about -60%; inconclusive means no clear call, values can overlap the other calls; inactive means above about -39%
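Inhibition of viral replication was scored as loss of reporter luminescence in HFFs infected with HCMV-luciferase (MOI 1 PFU/cell) for 72 h; compounds tested at 2 doses, normalized to buffer and Salinomycin controls.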
HCV inhibitor: inhibitors of hepatitis C virus infection; Potency, µM (top dose mostly 41.8 µM), for the others: top-dose activity change, negative = inhibition, actives largely listed as inhibitors; hit rate 3.4% among 340,000; AID 651820; Huh7.5.1 HCVcc-Cre infection, luciferase reporter, 44 h; active means well fitted inhibition curve with a large enough effect; inconclusive means small, poorly fitted or top-dose-only effect, or another doubt; inactive means no such curve, though single readings can be large or run the other way; further: potency means the concentration at half of the fitted maximal effect
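1,000 cells/well; 4 h culture; + compound; + HCVcc-Cre (~0.5 moi); 44 h; luciferase substrate, RT 15 min; read 15 sec.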
Lassa entry inh: inhibitors of Lassa virus binding or cell entry | Lassa virus pseudotype entry inhibition, cell reporter | hit rate 1.2% among 300,000 | Potency, µM (series often up to 37.9 µM), inactives show top-dose activity change, negative = inhibition, usual class: inhibitors; calls by dose curve; tested in HEK293 cells; further: potency means the concentration at half of the fitted maximal effect; nearly all actives have a fitted effect of over 50% in size
The depositor's hits bear a star; ! = a repeat was not active; [ ] = remark or other dose. Sampled rows, rich in hits. Any-hit rate of the full collection: about 7.9%. On the % scale 0 is the no-effect control and ±100 the full control effect.

Results for Cc1ccc(Nc2nc(-c3sc(C)nc3C)cs2)cc1 ?
FMDV antiviral: 9%; HCMV inh: inconclusive; HCV inhibitor: 5.6µM*

Results for COc1cccc(NC(=O)CN(C)C(=O)c2ccc(NC3CC3)c([N+](=O)[O-])c2)c1 ?
Marburg entry inh: -6%; FMDV antiviral: -16%; HCMV inh: -18; HCV inhibitor: -6%; Lassa entry inh: -1%

Results for O=C1Nc2ccccc2C12OCCCO2 ?
Marburg entry inh: inconclusive; FMDV antiviral: -20%; HCMV inh: 58; HCV inhibitor: 0%; Lassa entry inh: 3%

Results for COc1cc(O)c(C(C)=O)c(CC(=O)O)c1 ?
FMDV antiviral: -14%; HCMV inh: 17; HCV inhibitor: 3.2µM*

Results for CCOc1cc(/C=N/Nc2nc(-c3cccc(S(=O)(=O)N4CCCC4)c3)cs2)ccc1O ?
Marburg entry inh: inconclusive; FMDV antiviral: inconclusive; HCMV inh: inconclusive; HCV inhibitor: 10µM*; Lassa entry inh: inconclusive

What do the screens show for `CCC[C@H](/C=C/C(=O)OCC)NC(=O)C(F)(F)F`?
HCMV inh: -8

Results for O=c1sc2ccccc2n1COc1ccccc1 ?
Marburg entry inh: 0%; FMDV antiviral: 25%; HCMV inh: -95*; HCV inhibitor: 20%; Lassa entry inh: 28%

Results for CCS(=O)(=O)c1ncc(Cl)c(C(=O)Nc2ccccc2OC)n1 ?
Marburg entry inh: -16%[46.1 µM]; FMDV antiviral: 3.5µM*; HCMV inh: -20; HCV inhibitor: inconclusive; Lassa entry inh: inconclusive

How did CS(=O)(=O)N(CC(O)CON=C1c2ccccc2-c2ccccc21)c1ccc(F)cc1 (stereo not drawn) do in these assays?
Marburg entry inh: inconclusive; HCMV inh: -20; HCV inhibitor: inconclusive; Lassa entry inh: 4%

What do the screens show for `CC1=CC(C)(C)Nc2ccc(Cc3ccc4c(c3)C(C)=CC(C)(C)N4)cc21`?
FMDV antiviral: 14%; HCMV inh: -20; HCV inhibitor: 10µM*

How did CN(C(=O)COC(=O)Cn1cnc2ccccc21)C1CCCCC1 do in these assays?
Marburg entry inh: -3%; FMDV antiviral: -25%; HCMV inh: -94*; HCV inhibitor: 7%; Lassa entry inh: 2%

Results for O=C(c1cnc(N2CCN(c3ccccn3)CC2)c2ccccc12)N1CCN(c2cccc(Cl)c2)CC1 ?
Marburg entry inh: inconclusive; FMDV antiviral: 8.9µM*; HCMV inh: -94*; HCV inhibitor: 5µM*; Lassa entry inh: inconclusive

What do the screens show for `COc1cc(OC)c(OC)cc1/C=C1/Cc2ccccc2C1=O`?
FMDV antiviral: -2%; HCMV inh: -10; HCV inhibitor: inconclusive

How did CC(=O)c1cccc(Nc2nccc3c2cc(-c2cccc(C(F)(F)F)c2)n3C)c1 do in these assays?
HCMV inh: -31

How did Cc1ccc(NC(=O)c2cc3ccccc3oc2=O)cc1S(=O)(=O)N(C)C do in these assays?
Marburg entry inh: inconclusive; FMDV antiviral: inconclusive; HCV inhibitor: -9%; Lassa entry inh: inconclusive

What do the screens show for `CC1=C(c2ccc(Cl)cc2)S(=O)(=O)N=C1N1CCC(C(=O)NCCc2ccco2)CC1`?
FMDV antiviral: -13%; HCMV inh: -4; Lassa entry inh: inconclusive

Results for CCOC(=O)c1cc(OC(=O)c2cc(OC)c(OC)c(OC)c2)n(-c2ccccc2)n1 ?
Marburg entry inh: 12%[46.1 µM]; FMDV antiviral: 0%; HCMV inh: 6; Lassa entry inh: 1%[46.1 µM]

What do the screens show for `Cc1c(-c2cccc(Cl)c2)nc2ccccc2c1C(=O)OC/C(O)=C(\C#N)c1nc2ccccc2[nH]1`?
Marburg entry inh: inconclusive; FMDV antiviral: -25%; HCMV inh: -82*; HCV inhibitor: 8.9µM*; Lassa entry inh: 4%

How did O=C(Nc1nc2ccccc2[nH]1)c1ccc([N+](=O)[O-])cc1 do in these assays?
Marburg entry inh: -27%[46.1 µM]; FMDV antiviral: 25%; HCMV inh: 11; HCV inhibitor: 1%; Lassa entry inh: -23%

How did CCN(CC)CCNC(=O)c1ccc2c(c1)N(Cc1ccccc1)C(=O)c1ccccc1S2=O (stereo not drawn) do in these assays?
Marburg entry inh: inconclusive; FMDV antiviral: -20%; HCMV inh: -70*; Lassa entry inh: 6%[46.1 µM]

How did COCCn1c(CNC(=O)c2cc([N+](=O)[O-])ccc2Cl)nc2cccnc21 do in these assays?
FMDV antiviral: 3%; HCMV inh: 2; Lassa entry inh: -16%[46.1 µM]

How did NC1=NC(=Nc2cccc(S(N)(=O)=O)c2)c2ccccc21 do in these assays?
FMDV antiviral: -4%; HCMV inh: -14; HCV inhibitor: 2%

What do the screens show for `CC(=O)Oc1ccc(C(=O)OCC(=O)c2c(N)n(C)c(=O)n(C)c2=O)cc1OC(C)=O`?
Marburg entry inh: 2%[46.1 µM]; FMDV antiviral: -8%; HCMV inh: -26; HCV inhibitor: 9%; Lassa entry inh: 7%

What do the screens show for `CCOc1cc(-c2ccc(OC(=O)c3ccc(C)cc3)c(OC)c2)cc(=O)c2c(C)oc(C)c12`?
Marburg entry inh: 21%[46.1 µM]; FMDV antiviral: 25µM*; HCMV inh: 106; Lassa entry inh: 6%[46.1 µM]

What do the screens show for `CC(C)c1ccc(NC(=O)C2CCCN(S(=O)(=O)c3ccc4[nH]c(=O)ccc4c3)C2)cc1` (stereo not drawn)?
FMDV antiviral: inconclusive; HCMV inh: -92*; Lassa entry inh: inconclusive

Results for CC(C)N(CCNC(=O)COc1ccc2oc3c(c2c1)CCCC3)C(C)C ?
Marburg entry inh: inconclusive; FMDV antiviral: 0%; HCMV inh: -20; HCV inhibitor: 13µM*; Lassa entry inh: -24%[46.1 µM]

What do the screens show for `CCOC(=O)c1ccc2nc(NC(C)=O)sc2c1`?
Marburg entry inh: inconclusive; FMDV antiviral: 24%; HCMV inh: 118; HCV inhibitor: -14%; Lassa entry inh: inconclusive

How did CN(C)CC/C=C1/c2ccccc2Sc2c(O)cc(Cl)cc21 do in these assays?
Marburg entry inh: inconclusive; FMDV antiviral: -6%; HCMV inh: -22; HCV inhibitor: inconclusive; Lassa entry inh: -6%

How did Cc1cc(CSc2ccccc2)ccc1NC(=O)c1ccc(CN2CCOCC2)cc1 do in these assays?
Marburg entry inh: inconclusive; FMDV antiviral: 13µM*; HCMV inh: -77*; HCV inhibitor: inconclusive; Lassa entry inh: inconclusive

Results for CC(=O)OC(C)(C)/C=C/C(=O)C(C)(O)C1C(O)CC2(C)C3CC=C4C(CC(O)C(=O)C4(C)C)C3(C)C(=O)CC12C (stereo not drawn) ?
Marburg entry inh: inconclusive; FMDV antiviral: 32µM*; HCMV inh: -98*; HCV inhibitor: inconclusive; Lassa entry inh: 0.13µM*

What do the screens show for `O=c1c(C=Nc2ccc(Oc3ccccc3)cc2)c[nH]n1-c1cccc(Cl)n1`?
Marburg entry inh: -18%; FMDV antiviral: -25%; HCMV inh: -65*; HCV inhibitor: 16%; Lassa entry inh: inconclusive

What do the screens show for `CC(Sc1nnnn1-c1ccc(O)cc1)C(=O)NNC(=O)c1ccc(F)cc1` (stereo not drawn)?
Marburg entry inh: -13%; FMDV antiviral: -7%; HCMV inh: 0; HCV inhibitor: 7.1µM*; Lassa entry inh: -7%

What do the screens show for `CCc1cccc(NC(=O)CCCn2nc(CC)n3c(cc4occc43)c2=O)c1`?
FMDV antiviral: -9%; HCMV inh: -24; HCV inhibitor: inconclusive
